The target of assay [1] is Lysosomal acid glucosylceramidase (Homo sapiens) (UniProt P04062). Put plainly: Glucocerebrosidase-p2 (AID 348; in the data active = potency below about 10 µM; note: potency is the fitted concentration of half-maximal effect). To be noted: purified GBA, blue fluorogenic substrate, 40 min. In outline:
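Compounds titrated from 0.6 nM upwards against 0.2 nM enzyme in pH 5.9 citric acid/KH2PO4, taurocholate, tween-20; blue fluorogenic substrate 80 uM, 40 min room temperature, stopped and read Ex 365/Em 440 for AC50.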

Assay [2] is described as follows: AP1 Signaling Pathway (AID 357; active = well fitted curve in either direction with a large enough effect, not every such curve was filed as active;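 note: ME-180 reporter cells stimulated with EGF at its EC50 level; % is set by controls: 0 for no effect and ±100 for the full control effect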). To be noted: ME-180 AP-1-bla reporter, EGF-induced, beta-lactamase ratio, 5 h; at 7.69 µM (top of the series) unless noted. The essentials:
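AP-1-bla ME-180 cells, Opti-MEM + 0.5% dialyzed FBS, plated overnight 37 °C. Cpd titration + EC50 EGF, 5 h 37 °C. CCF4 2.5 h RT; ex 405, em 460/530 ratio → %activity, AC50.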

For assay [3], the target named is Cytochrome P450 1A2 (Homo sapiens) (UniProt P05177). Put plainly: p450-cyp1a2 (AID 410; calls by dose curve; note: potency is the fitted concentration of half-maximal effect). The essentials:
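20nM CYP1A2 with 100uM Luciferin-ME (at Km) in 100mM KPO4; compound preincubated 10 min, NADPH regeneration added, 60 min at room temperature. Luciferin quantified by luminescence after detection reagent; normalized to 57 uM furafylline.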

Assay [4] can be described thus: NFAT Signaling Pathway (AID 444; active = well fitted curve in either direction with a large enough effect, not every such curve was filed as active;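 note: carbachol stimulus at about its EC50 of 1 µM final; % is set by controls: 0 for no effect and ±100 for the full control effect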). To be noted: Jurkat NFAT-bla M1, carbachol, beta-lactamase ratio, 5 h; at 7.69 µM (top of the series) unless noted. In outline: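 Jurkat cells carrying an NFAT-driven β-lactamase reporter and co-transfected muscarinic M1 receptor were treated with compound plus carbachol (1 uM final, an EC50 level) for 5 h at 37 °C. CCF4 loading followed for 1 h at RT; 460/530 nm ratio gave %activity.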

Assay [5] in a line: Stat Signaling Pathway (AID 446; active = well fitted curve in either direction with a large enough effect, not every such curve was filed as active;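 note: ME-180 cervical cancer cells given 40 pM IL-6 alongside compound; SIE-controlled beta-lactamase reporter measured as 460/530 nm FRET emission ratio; % is set by controls: 0 for no effect and ±100 for the full control effect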). To be noted: ME-180 (cervical carcinoma) SIE beta-lactamase reporter, IL-6 stimulated, 5 h; at 7.69 µM (top of the series) unless noted. In outline:
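ME-180 cells carrying a SIE-driven beta-lactamase reporter are stimulated with 40 pM IL-6 for 5 h at 37C in the presence of compound. The 460/530 nm FRET substrate ratio is read after 2.5 h at RT. Data are normalised to 300 pM IL-6 and to 125 nM JAK inhibitor controls.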

Assay [6] concerns the target Glucocorticoid receptor (Homo sapiens) (UniProt P04150). Put plainly: GR-EFC Redistribution (AID 451; calls by dose curve; note: potency is the fitted concentration of half-maximal effect). To be noted: CHO-K1 GR-EFC translocation, beta-gal luminescence, 2 h. The essentials:
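CHO-K1 cells stably expressing nuclear-localized β-gal enzyme acceptor and GR fused C-terminally to the enzyme donor fragment; ligand-driven nuclear translocation restores β-gal by complementation. Compounds titrated up to 46 uM final, 2 h at 37 °C; luminescence read.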

Assay [7] concerns the target Mitogen-activated protein kinase 10 (Mus musculus) (UniProt Q61831). Put plainly: JNK3 AlphaScreen Assay (AID 530; active = well fitted curve in either direction with a large enough effect, not every such curve was filed as active;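 note: kinase came from lysate of stimulated human HepG2 cells; signal reports phosphorylation of biotinylated GST-cJun 1-79 at Ser73 with 10 µM ATP; % is set by controls: 0 for no effect and ±100 for the full control effect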). In outline: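 Inhibitors reduce antibody binding to phosphorylated biotin-cJun, lowering AlphaScreen luminescence. Lysates from HepG2 cells pre-activated by IL-1beta plus TNF-alpha supplied JNK3; compounds were titrated.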
In assay [8] the target is 3',5'-cyclic-AMP phosphodiesterase 4B (Homo sapiens) (UniProt Q07343). Put plainly: qHTS Assay for Inhibitors of PDE-IV (AID 607; active = well fitted activation curve with a large enough effect in the main read-out, with a control signal flat, not every such curve was filed as active; note: % of control where 0% means no effect). The essentials:
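HEK293 ACTOne cells with CNG channel (1000/well), endogenous PDE4; membrane potential dye, compounds up to 22.9 uM final. Fluorescence Ex 535/Em 590; RO 20-1724 (100 uM final) as reference.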

Assay [9] in a line: Primary qHTS for small molecule stabilizers of the endoplasmic reticulum resident proteome: Secreted ER Calcium Modulated Protein (SERCaMP) assay (AID 1508630). Note: % is set by controls: 0 for no effect and ±100 for the full control effect. In outline: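 GLuc-SERCaMP-expressing SH-SY5Y cells, pretreated 16 h with compound, are challenged with thapsigargin to empty ER calcium stores; after 4 h, coelenterazine is added directly to the medium and luminescence is imaged.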

The target in assay [10] is Rap guanine nucleotide exchange factor 3 (Homo sapiens) (UniProt O95398). Put plainly: Confirmatory qHTS for antagonist of cAMP-regulated guanine nucleotide exchange factor 3 (EPAC1) (AID 1645880).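 Note: plate controls were DMSO only for no effect and full effect of the ATA control for full effect; nearly all actives have a fitted effect of over 55% in size.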 In outline: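 Nucleotide exchange uses 100 nM EPAC1, 250 nM RAP1B-BODIPY-GDP and 50 uM GDP, with compounds in a concentration-titration series. After 5 min at room temperature, fluorescence (480 nm ex/540 nm em) is read every 5 min for 30 min. Data are normalized to control ATA and DMSO.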

Assay [11] shares this target. Put plainly: Confirmatory qHTS for agonist of cAMP-regulated guanine nucleotide exchange factor 3 (EPAC1) (AID 1645881).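 Note: EPAC1 catalysed release of BODIPY-GDP from Rap1B seen as fluorescence loss; 100% = effect of cAMP agonist control; nearly all actives have a fitted effect of over 75% in size.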
Assay [12] deals with Rap guanine nucleotide exchange factor 4 (Homo sapiens) (UniProt Q8WZA2). Put plainly: Confirmatory qHTS for agonist of cAMP-regulated guanine nucleotide exchange factor 4 (EPAC2) (AID 1645884).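 Note: nucleotide exchange releases bodipy-GDP from Rap1 and this lowers its fluorescence; % is set by controls: 0 for no effect and ±100 for the full control effect; nearly all actives have a fitted effect of over 65% in size.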
The target is the same in assay [13]. Put plainly: Confirmatory qHTS for antagonist of cAMP-regulated guanine nucleotide exchange factor 4 (EPAC2) (AID 1645885). Note: % is set by controls: 0 for no effect and ±100 for the full control effect; nearly all actives have a fitted effect of over 25% in size.
Assay [14] concerns the target Cytochrome P450 3A4 (Homo sapiens) (UniProt P08684). Put plainly: qHTS Assay for Inhibitors and Substrates of Cytochrome P450 3A4 (AID 884). Note: potency is the fitted concentration of half-maximal effect; nearly all actives have a fitted effect of over 50% in size. In outline: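 20 nM human CYP3A4 with 25 uM Luciferin-PPXE (at KM) in 200 mM KPO4, preincubated 10 min with compound; NADPH regeneration started a 60 min RT reaction. Luciferin detected by luminescence, normalized to 57 uM ketoconazole as full inhibition.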

Assay [15] shares this target. Put plainly: qHTS Assay for Activators of Cytochrome P450 3A4 (AID 885). Note: nearly all actives have a fitted effect of over 65% in size. The essentials:
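Human CYP3A4 (20 nM) with Luciferin-PPXE at 25 uM (its KM) in 200 mM KPO4; 10 min compound preincubation, then NADPH regeneration and 60 min reaction at RT. Luciferin read by luminescence; normalized to 57 uM ketoconazole full inhibition.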

The nature of assay [16]: qHTS Assay for Lipid Storage Modulators (AID 1519; calls by dose curve). To be noted: Drosophila S3 cells, BODIPY lipid droplet/cell ratio, laser cytometry, cells loaded with oleic acid; for activity change, negative = inhibition: at 57.5 µM (top of the series). In outline:
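Cells seeded at 5,000 per well were treated with compounds over a concentration series and loaded with oleic acid (400 uM, as added). Lipid droplet fluorescence (488 nm excitation, 500-530 nm channel) was read by laser-scanning cytometry and normalized to 20 uM Triacsin C.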

Assay [17] deals with Ubiquitin carboxyl-terminal hydrolase 1 (Homo sapiens) (UniProt O94782). Put plainly: Inhibitors of USP1/UAF1: Pilot qHTS (AID 504865).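 Note: rhodamine fluorescence freed from ubiquitin-rhodamine substrate followed over time; top concentration of the series differs between compounds; % is set by controls: 0 for no effect and ±100 for the full control effect; nearly all actives have a fitted effect of over 35% in size.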 In outline:
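In 50mM HEPES pH 7.8 containing 0.5mM EDTA, 1mM TCEP, 0.1 mg/ml BSA and 0.01% Tween-20, 1nM USP1/UAF1 is exposed to compound for 15 min, then Ub-Rho (150nM final) is added and fluorescence is read over time.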

The target in assay [18] is Glucocorticoid receptor (Homo sapiens) (UniProt P04150). Put plainly: GR-GFP Redistribution (AID 450;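 active = compounds whose dose series gives a full or clear partial fitted curve of increased nuclear translocation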; note: potency is the fitted concentration of half-maximal effect). To be noted: U2OS GR-GFP nuclear translocation, laser cytometry, 2 h.
The target of assay [19] is Dual specificity protein kinase CLK4 (Homo sapiens) (UniProt Q9HAZ1). Put plainly: qHTS Assay for Inhibitors of CDC-like Kinase 4 (ADP-FP Assay) (AID 1795).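 Note: recombinant human CLK4 phosphorylating RS repeat peptide at 1 µM ATP; % is set by controls: 0 for no effect and ±100 for the full control effect; nearly all actives have a fitted effect of over 60% in size.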 The essentials:
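Clk4 6.25 nM; RS peptide 100 uM; ATP 1 uM; 25 mM Tris pH 7.5, 10 mM MgCl2; 1 h reaction. ADP detected via antibody/orange tracer FP displacement; TG003 positive control.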

The target is the same in assay [20]. Put plainly: qHTS Assay for Inhibitors of CDC-like Kinase 4 (Kinase-Glo Assay) (AID 1770). Note: % is set by controls: 0 for no effect and ±100 for the full control effect; nearly all actives have a fitted effect of over 65% in size. In outline:
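Substrate mix (RS peptide 100 uM, ATP 1 uM) dispensed, compound pinned in, then Clk4 added to 25 nM final. Incubated 4.5 h at RT; Kinase-Glo reagent added, luminescence read after 5 min.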

Where [21] appears, read: measured here: cell count channel max response.
Where [22] appears, read: measured here: lipid channel max response.

Inconclusive results are not listed. Active and inactive are the calls of the source. Unless noted, calls come from the whole dose curve; as a rule, active = well fitted curve in the direction sought with a large enough effect; inconclusive = small, poorly fitted or top-dose-only effect, or another doubt; inactive = no such curve, though single readings can be large; an effect the other way counts as inactive or inconclusive.

Chain of Cytochrome P450 3A4 (Homo sapiens) (P08684 whole entry, looked up): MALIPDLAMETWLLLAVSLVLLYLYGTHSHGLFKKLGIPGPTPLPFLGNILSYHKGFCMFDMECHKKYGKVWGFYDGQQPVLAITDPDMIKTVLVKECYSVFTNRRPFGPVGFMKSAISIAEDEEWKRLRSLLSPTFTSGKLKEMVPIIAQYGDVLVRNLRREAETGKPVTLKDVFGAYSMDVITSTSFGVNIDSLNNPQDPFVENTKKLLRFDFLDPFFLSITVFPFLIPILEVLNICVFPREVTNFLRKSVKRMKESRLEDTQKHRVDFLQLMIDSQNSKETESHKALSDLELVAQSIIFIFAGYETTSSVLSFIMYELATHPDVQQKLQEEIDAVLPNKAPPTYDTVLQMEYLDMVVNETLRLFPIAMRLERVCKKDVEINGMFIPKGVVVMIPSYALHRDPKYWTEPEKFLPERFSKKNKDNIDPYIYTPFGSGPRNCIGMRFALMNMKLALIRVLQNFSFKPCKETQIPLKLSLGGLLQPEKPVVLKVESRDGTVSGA
Chain of Rap guanine nucleotide exchange factor 3 (Homo sapiens) (O95398 whole entry, looked up): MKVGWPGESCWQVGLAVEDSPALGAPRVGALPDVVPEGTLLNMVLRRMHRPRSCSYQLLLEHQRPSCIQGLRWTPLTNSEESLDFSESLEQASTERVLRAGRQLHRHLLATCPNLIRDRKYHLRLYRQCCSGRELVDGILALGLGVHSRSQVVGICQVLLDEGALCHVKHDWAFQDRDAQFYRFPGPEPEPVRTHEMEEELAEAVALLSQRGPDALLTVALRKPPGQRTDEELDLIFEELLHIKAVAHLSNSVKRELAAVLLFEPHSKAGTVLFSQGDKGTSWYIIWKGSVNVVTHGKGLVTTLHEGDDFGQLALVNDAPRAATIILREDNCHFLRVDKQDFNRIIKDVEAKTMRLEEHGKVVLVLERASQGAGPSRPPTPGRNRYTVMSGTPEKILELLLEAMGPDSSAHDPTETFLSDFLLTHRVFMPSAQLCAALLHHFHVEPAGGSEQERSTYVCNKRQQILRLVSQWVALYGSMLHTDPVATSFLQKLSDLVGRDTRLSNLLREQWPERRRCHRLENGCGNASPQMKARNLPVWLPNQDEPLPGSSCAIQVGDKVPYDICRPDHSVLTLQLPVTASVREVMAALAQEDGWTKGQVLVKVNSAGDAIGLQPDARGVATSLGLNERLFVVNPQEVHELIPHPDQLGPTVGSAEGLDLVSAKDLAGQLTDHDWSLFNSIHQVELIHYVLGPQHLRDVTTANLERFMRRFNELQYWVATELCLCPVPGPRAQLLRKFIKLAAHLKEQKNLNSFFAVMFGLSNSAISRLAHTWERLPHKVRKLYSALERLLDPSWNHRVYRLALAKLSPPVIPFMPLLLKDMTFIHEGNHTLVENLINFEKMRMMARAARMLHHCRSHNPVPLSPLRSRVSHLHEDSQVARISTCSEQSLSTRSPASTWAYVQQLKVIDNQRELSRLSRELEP
Chain of Cytochrome P450 1A2 (Homo sapiens) (P05177 whole entry, looked up): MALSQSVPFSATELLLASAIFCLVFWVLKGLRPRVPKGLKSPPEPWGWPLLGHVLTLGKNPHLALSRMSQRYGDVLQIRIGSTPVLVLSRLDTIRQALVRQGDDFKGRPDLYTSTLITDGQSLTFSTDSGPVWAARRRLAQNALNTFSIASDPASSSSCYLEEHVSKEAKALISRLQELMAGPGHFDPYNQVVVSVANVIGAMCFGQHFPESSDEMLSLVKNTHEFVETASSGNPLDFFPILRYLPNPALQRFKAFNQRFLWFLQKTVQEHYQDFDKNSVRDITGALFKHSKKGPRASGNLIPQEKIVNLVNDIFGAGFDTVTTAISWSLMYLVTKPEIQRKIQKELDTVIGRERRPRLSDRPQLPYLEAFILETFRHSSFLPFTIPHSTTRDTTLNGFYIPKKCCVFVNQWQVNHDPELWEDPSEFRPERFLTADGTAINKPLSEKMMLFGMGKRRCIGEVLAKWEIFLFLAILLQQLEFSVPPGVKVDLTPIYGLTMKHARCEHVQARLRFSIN
Chain of Dual specificity protein kinase CLK4 (Homo sapiens) (Q9HAZ1 whole entry, looked up): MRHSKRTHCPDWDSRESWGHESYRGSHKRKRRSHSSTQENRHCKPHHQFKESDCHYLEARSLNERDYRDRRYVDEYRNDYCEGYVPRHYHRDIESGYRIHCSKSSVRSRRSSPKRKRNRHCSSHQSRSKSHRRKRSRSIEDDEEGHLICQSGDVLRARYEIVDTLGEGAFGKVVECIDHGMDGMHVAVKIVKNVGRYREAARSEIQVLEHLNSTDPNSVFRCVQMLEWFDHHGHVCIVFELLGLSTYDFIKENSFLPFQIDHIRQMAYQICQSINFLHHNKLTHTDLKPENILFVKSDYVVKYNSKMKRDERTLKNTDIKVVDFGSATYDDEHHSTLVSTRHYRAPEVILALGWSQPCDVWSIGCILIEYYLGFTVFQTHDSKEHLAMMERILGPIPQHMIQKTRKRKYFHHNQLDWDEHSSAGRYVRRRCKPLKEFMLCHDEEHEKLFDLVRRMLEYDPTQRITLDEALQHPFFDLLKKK
Chain of Rap guanine nucleotide exchange factor 4 (Homo sapiens) (Q8WZA2 whole entry, looked up): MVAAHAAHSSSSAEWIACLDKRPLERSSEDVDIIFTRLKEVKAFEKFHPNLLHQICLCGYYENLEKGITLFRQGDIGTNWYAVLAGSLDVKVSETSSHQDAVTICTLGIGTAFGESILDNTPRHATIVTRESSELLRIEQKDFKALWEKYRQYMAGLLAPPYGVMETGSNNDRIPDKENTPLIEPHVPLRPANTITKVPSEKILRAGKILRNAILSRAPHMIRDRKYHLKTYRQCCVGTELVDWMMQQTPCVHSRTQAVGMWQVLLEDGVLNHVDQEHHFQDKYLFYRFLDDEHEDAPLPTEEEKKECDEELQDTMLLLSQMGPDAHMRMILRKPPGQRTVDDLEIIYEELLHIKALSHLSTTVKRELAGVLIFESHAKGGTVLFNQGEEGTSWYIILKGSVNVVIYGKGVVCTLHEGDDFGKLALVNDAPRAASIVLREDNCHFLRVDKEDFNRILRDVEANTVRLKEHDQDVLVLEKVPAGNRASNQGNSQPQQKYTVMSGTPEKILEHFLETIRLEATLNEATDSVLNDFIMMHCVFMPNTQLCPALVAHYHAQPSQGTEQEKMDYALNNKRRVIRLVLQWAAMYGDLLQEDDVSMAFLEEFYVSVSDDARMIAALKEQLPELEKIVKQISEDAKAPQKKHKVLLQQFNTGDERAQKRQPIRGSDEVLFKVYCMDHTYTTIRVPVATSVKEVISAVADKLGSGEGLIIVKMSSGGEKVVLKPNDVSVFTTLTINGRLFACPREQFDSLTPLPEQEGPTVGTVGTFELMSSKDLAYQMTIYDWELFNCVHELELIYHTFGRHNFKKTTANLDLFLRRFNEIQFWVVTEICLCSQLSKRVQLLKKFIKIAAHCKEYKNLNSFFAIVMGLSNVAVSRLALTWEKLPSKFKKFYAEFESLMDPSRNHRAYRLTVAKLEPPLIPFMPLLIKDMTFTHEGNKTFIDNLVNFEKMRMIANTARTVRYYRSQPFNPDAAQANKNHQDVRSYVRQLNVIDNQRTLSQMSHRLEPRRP
Chain of 3',5'-cyclic-AMP phosphodiesterase 4B (Homo sapiens) (Q07343 whole entry, looked up): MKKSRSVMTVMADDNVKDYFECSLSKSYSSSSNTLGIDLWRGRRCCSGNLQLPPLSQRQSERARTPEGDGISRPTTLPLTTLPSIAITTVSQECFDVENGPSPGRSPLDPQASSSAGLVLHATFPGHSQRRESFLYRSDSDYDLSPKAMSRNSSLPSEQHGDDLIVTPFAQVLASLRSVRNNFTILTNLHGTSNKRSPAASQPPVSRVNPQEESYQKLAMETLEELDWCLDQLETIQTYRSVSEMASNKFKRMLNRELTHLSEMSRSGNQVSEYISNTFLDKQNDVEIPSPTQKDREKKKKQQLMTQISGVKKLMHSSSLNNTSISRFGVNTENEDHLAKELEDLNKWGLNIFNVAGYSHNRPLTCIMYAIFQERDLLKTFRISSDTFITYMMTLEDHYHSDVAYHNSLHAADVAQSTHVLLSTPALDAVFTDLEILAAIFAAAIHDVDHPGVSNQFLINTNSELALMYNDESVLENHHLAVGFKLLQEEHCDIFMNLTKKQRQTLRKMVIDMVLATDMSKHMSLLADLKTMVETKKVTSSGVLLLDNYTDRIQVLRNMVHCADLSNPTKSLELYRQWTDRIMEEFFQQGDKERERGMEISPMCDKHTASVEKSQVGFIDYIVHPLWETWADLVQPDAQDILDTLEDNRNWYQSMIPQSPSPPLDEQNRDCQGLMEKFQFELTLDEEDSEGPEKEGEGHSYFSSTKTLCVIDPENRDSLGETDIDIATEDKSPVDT
Chain of Glucocorticoid receptor (Homo sapiens) (P04150 whole entry, looked up, the tested form may be a part): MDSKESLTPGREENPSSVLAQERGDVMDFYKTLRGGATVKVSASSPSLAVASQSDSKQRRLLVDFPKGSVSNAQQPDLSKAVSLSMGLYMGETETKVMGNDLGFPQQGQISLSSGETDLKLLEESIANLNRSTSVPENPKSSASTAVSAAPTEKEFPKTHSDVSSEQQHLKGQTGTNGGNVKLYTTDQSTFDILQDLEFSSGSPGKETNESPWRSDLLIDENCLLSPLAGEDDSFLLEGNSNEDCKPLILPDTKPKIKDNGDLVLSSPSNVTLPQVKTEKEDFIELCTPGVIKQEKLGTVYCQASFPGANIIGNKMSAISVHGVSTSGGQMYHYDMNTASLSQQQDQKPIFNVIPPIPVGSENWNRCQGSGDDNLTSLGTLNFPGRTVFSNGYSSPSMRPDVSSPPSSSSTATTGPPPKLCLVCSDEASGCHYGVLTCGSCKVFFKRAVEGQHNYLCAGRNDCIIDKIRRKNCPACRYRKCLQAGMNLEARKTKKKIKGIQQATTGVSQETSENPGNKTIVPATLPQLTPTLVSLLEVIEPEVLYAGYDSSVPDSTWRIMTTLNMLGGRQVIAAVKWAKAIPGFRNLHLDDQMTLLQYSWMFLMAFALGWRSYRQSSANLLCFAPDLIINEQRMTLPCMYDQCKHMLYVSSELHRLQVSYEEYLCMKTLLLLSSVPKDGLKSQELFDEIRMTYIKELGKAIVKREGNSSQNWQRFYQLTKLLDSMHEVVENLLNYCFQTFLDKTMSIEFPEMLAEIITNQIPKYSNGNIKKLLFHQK

Turning to `COc1cccc(Nc2ncc3nc(-c4cc(F)cc(F)c4)c(=O)n(C4CC4)c3n2)c1`, the Potency was > 11.4 µM (inactive) in [1], 6.31 µM (active) in [3] and > 46 µM (inactive) in assay [6]. In addition, the values for the activity change, negative = inhibition in [2] and in [4] were -13.3% (inactive) and -29.9% (inactive), respectively. In addition, in assay [5], the activity, negative = inhibition is -7.32% (inactive). Also, the Potency result in assay [7], in assay [8], in [10], in assay [11], in assay [12] and in assay [13] was “inactive” each time. Also, in [9], the outcome was inactive.
`Cc1cc(OC(=O)c2c(C)cc(O)cc2O)cc(O)c1C(=O)O`: the Potency in assay [14] was 12.6 µM (active). Besides, the Potency entry in assay [15] and in assay [17] was “inactive” throughout. Also, the activity change, negative = inhibition in assay [16] is 8.43% (inactive). Also, the max response was 13% in assay [16] (setting [21]) and 23.1% in assay [16] (setting [22]). In assay [9], the outcome was inactive.
In the case of `COc1cccc(Cn2c(=O)c(-c3ccc(F)cc3)nc3cnc(N4CCOCC4)nc32)c1`, the results for the Potency in [1], in assay [18] and in assay [6] were > 11.4 µM (inactive), > 9.22 µM (inactive) and > 46 µM (inactive), respectively. Also, the Potency result in assay [7], in assay [8], in [19], in assay [17], in assay [10] and in assay [11] was “inactive” in each case. The Potency entry in assay [12] and in assay [13] was “inactive” throughout. Besides, the result in [9] was inactive.
Regarding `COCCNc1nc(-c2ccccc2C)nc2ccccc12`, the Potency was 1.26 µM (active) in assay [3], > 46 µM (inactive) in assay [18] and > 46 µM (inactive) in assay [6]. The results for the activity change, negative = inhibition in assay [4] and in [16] were -2.48% (inactive) and 7.59% (inactive), respectively. In addition, the activity, negative = inhibition in assay [5] was 5.05% (inactive). Besides, the Potency entry in [7], in assay [8] and in [15] was “inactive” in each case. Also, the max response turned out to be 3.47% in [16] (setting [21]) and 22.3% in [16] (setting [22]). Further, the result in assay [9] was inactive.
Take `O=C(c1cccc(F)c1)N1CCC2(CCCN(c3cccc(-c4ccccc4)c3)C2)CC1`: the Potency was > 11.4 µM (inactive) in assay [1], 15.8 µM (active) in [3] and > 46 µM (inactive) in assay [6]. The values for the activity change, negative = inhibition in assay [2] and in assay [4] were 11.6% (inactive) and -6.68% (inactive), respectively. Besides, the activity, negative = inhibition in assay [5] is 7.29% (inactive). For the same molecule, the Potency result in assay [7], in assay [8], in [10], in [11], in assay [12] and in assay [13] was “inactive” in each case. Besides, the result in assay [9] was inactive.
With `O=c1c(-c2cc(F)cc(F)c2)nc2cncnc2n1Cc1ccccc1Cl`, the Potency in assay [1] is > 11.4 µM (inactive); in assay [3], 5.01 µM (active); in assay [18], > 9.22 µM (inactive); in assay [6] it was > 46 µM (inactive). Also, the activity change, negative = inhibition in assay [2] was 5.85% (inactive); in assay [4], -19.2% (inactive). Further, the activity, negative = inhibition in [5] was -6.37% (inactive). Further, the Potency entry in assay [7], in assay [8], in [15], in assay [20], in assay [19] and in [17] was “inactive” throughout. Also, the Potency entry in [10], in assay [11], in assay [12] and in assay [13] was “inactive” throughout. Also, the outcome in [9] was inactive.
On to `Cn1cccc1C(=O)N1CCC2(CCCN(c3cccc(-c4ccccc4)c3)C2)CC1`, for which the Potency in [1] was > 11.4 µM (inactive); in assay [3] it was 15.8 µM (active); in assay [6] it was > 46 µM (inactive). The figures for the activity change, negative = inhibition in assay [2] and in assay [4] were 7.29% (inactive) and -13.3% (inactive), respectively. Also, the activity, negative = inhibition in [5] was 2.34% (inactive). Moreover, the Potency result in assay [15], in [10], in assay [11], in [12] and in assay [13] was “inactive” in each case. Moreover, in assay [9], the result was inactive.

For the origin of these results see PubChem BioAssay (NCATS).
